# GalR3 antag – human GalR3 antagonism; HEK293 GalR3-CNG cAMP membrane potential fluorescence; galR3 body fused to GalR1 C-terminus; inhibition, % at 3 µM; 360,000 compounds, 0.44% hits;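 active means inhibition above the screen-wide average plus 3 SD, cut at about 13% in these data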;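 further: forskolin and galanin both at EC90 stimulate the cells; cAMP rise reported by CNG channel membrane potential dye signal; 0% = forskolin plus galanin with DMSO and 100% = forskolin alone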
# Target sequence (O60755 1-299 limits assumed): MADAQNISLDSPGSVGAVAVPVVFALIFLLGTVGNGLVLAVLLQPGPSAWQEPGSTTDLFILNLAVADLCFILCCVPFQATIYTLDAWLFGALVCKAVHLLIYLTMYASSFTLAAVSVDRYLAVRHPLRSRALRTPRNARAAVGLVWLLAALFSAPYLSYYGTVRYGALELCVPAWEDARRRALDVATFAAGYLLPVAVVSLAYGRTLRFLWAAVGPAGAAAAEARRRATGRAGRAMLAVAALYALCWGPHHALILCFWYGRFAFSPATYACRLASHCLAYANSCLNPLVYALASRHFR
# COUP-TFII inh – NR2F2 (human) inhibition, primary screen; HEK293T NGFI-A luciferase reporter, luminescence; inhibition, % at 8.6 µM; 370,000 compounds, 0.7% hits;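 active means inhibition above a per-plate cutoff, mean inhibition of test wells between control levels plus 3 SD, cut at about 38% in these data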;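 further: cells cotransfected with COUP-TFII expression vector driving the NGFI-A reporter; 0% = median of COUP-TF2 test wells and 100% = reporter-only cells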
# 697 NFkB inh – inhibitors of the PMA/ionomycin-induced NF-kB reporter in 697 B cells. 330,000 compounds, 0.33% hits. 697 B-cell NF-kB luciferase reporter, 16 h. inhibition, % at 4 µM. AID 435022; in the data active means inhibition above about 35%
# Gli-Sufu antag – blocks Gli-Sufu signaling in a luciferase reporter. inhibition, % at 5 µM. 340,000 compounds, 0.74% hits. Sufu-KO-LIGHT fibroblasts, Gli luciferase reporter luminescence;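 active means inhibition above about 55%, limit read from the data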;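 further: 0% = DMSO-treated cells and 100% = wells with medium but no cells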
# Jurkat NFkB inh – lowers PMA/ionomycin-induced NF-kB signal in Jurkat cells; 330,000 compounds, 0.53% hits; inhibition, % at 4 µM; AID 435003; PMA/ionomycin-induced NF-kB luciferase reporter, luminescence; in the data active means inhibition above about 50%
# Jurkat NFkB conf – lowers PMA/ionomycin-induced NF-kB signal in Jurkat cells; shares compounds with Jurkat NFkB inh; Jurkat NF-kB luciferase, 16 h; inhibition, % at 4 µM; 2,700 compounds, 27% hits; AID 435020;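 active means inhibition reaching about 45% at 4 µM in either replicate, limit read from the data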;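 further: plate controls were PMA/ionomycin stimulated DMSO wells for no effect and unstimulated DMSO wells for full effect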
# An asterisk follows results filed as active; / = no result shown. Most compounds without a hit are left out; they make up all but 2% or so of the library.
SMILES,GalR3 antag,COUP-TFII inh,697 NFkB inh,Gli-Sufu antag,Jurkat NFkB inh,Jurkat NFkB conf
CC(C)(C)OC(=O)CNC(=O)c1[nH]cnc1C(=O)Nc1ccc(CNC(=O)OC(C)(C)C)cc1,-0.1,10.7,13.2,8.2,25.4,/
CCOc1ccc(C(=O)COC(=O)c2cc([N+](=O)[O-])ccc2N2CCOCC2)cc1,-3.6,12.4,-22.8,5.3,52.5*,6.7
CC(=O)c1ccc(N2CCN(S(=O)(=O)c3ccc4c(c3)CC(C)N4C(=O)C3CC3)CC2)cc1 (stereo not given),-1.3,5.7,-10.0,66.5*,57.7*,40.5
COC(=O)[C@]12C[C@H](CC(=O)NCc3ccc(C)o3)C(=O)N(Cc3ccc(Cl)cc3Cl)C1=C[C@H](C(C)(C)C)O[C@@H]2C,/,5.5,/,/,/,/
O=C(CSc1ncnc2ccccc12)c1cccs1,1.1,-16.2,-70.1,-87.0,-157.3,-62.2
Cc1ccc(C(=O)c2cc([N+](=O)[O-])ccc2N2CCCCC2)cc1C,1.3,0.4,-33.5,42.8,63.2*,41.6
O=C(CCCN1C(=O)/C(=C/c2cccs2)SC1=S)NNC(=O)c1ccccc1O,-1.7,-0.2,-8.2,-1.7,5.8,/
COC1=C[C@H](C(=O)NC2CCN(Cc3ccccc3)CC2)[C@@]2(C)Cc3ccccc3[C@H]2CC1=O,/,-22.8,/,/,/,/
N=c1ncn(C2OC(CO)C(O)C2O)c2nc(Br)[nH]c12 (stereo not given),-5.8,-6.9,/,/,/,/
CN(Cc1ccccc1)c1nc(-c2ccc([N+](=O)[O-])cc2)nc2ccccc12,-2.2,0.2,-0.7,24.3,-9.3,/
CCOC(=O)C1CCN(CC(=O)Nc2c(C(=O)OC)[nH]c3ccccc23)CC1,-2.3,27.4,26.2,/,20.9,/
COc1ccc(NC(=S)NN(C)C(=S)Nc2ccc(OC)cc2)cc1,2.1,-13.1,-49.0,-4.3,65.5*,-2.0
O=C1CCCc2ccc3ccccc3c21,-5.5,-2.7,/,6.9,/,/
COc1ccc(CN2C(=O)COc3ccccc3C2c2nnnn2C2CCCCC2)cc1 (stereo not given),/,-6.7,/,/,/,/
Brc1ccc2c(c1)CN1CCCC1=N2,-10.9,10.8,26.3,-7.7,73.5*,24.2
CCNC(=S)N/N=C(\C)c1ccc(N2CCOCC2)cc1,-4.5,-7.9,-9.8,4.9,2.4,/
C#CCN(C1CC1)S(=O)(=O)c1ccccc1Br,/,-5.8,/,/,/,/
COc1ccccc1-c1cc(C(=O)Nc2cc(C)nn2-c2ccccc2)no1,-6.6,10.9,-50.5,-1.8,60.5*,32.4
Cc1ccc(C(=O)c2cc([N+](=O)[O-])ccc2N2CCOCC2)cc1C,-4.6,-7.8,-75.4,18.4,66.2*,51.1*
CCc1ccc(-c2cc(C)no2)cc1S(=O)(=O)N1CCN(c2ccccc2)CC1,-6.3,17.1,-64.7,4.9,52.6*,6.8
O=C1CN2C(=Nc3ccc(Br)cc3C2c2ccccc2)CCN1 (stereo not given),0.5,10.5,-13.5,-88.9,2.8,/
CCC(=O)N1c2ccc(S(=O)(=O)N3CCN(c4ccc([N+](=O)[O-])cc4)CC3)cc2CC1C (stereo not given),-2.5,9.1,31.6,57.5*,51.7*,64.8*
O=C(c1ccc(F)cc1F)C1CCN(c2ccc([N+](=O)[O-])cn2)CC1,-9.4,16.8,-44.1,3.7,85.6*,29.1
C=CCN(CC#Cc1ccccc1)CC1CC1,/,-7.0,/,/,/,/
Nc1c(C(=O)Nc2cccc(C(=O)O)c2)sc2nc3c(cc12)CCCC3,-12.3,-41.4,16.2,-115.0,69.7*,-54.3
SMILES,GalR3 antag,COUP-TFII inh,697 NFkB inh,Gli-Sufu antag,Jurkat NFkB inh,Jurkat NFkB conf
CC1CN(CCCCOc2cccc(Oc3ccccc3)c2)CC(C)O1 (stereo not given),-7.1,10.0,-1.4,11.9,11.1,/
CC(=O)N1CCN(C(=O)C2CCCN(C(=O)c3ccc4c(c3)NC(=O)CS4)C2)CC1 (stereo not given),/,6.5,/,/,/,/
Fc1ccc(Nc2ccc3ccccc3n2)c(F)c1,-4.9,-16.1,-242.1,-169.5,-210.6,-138.1
COc1ccc(NC(=O)c2nc[nH]c2C(=O)Nc2ccccc2C)cc1,-1.5,3.3,-22.8,2.5,52.8*,11.5
CC(=O)c1sc(NC(=O)c2ccc(C(C)(C)C)cc2)nc1C,-5.0,-36.4,-230.6,-91.4,-172.2,-85.8
Oc1ccccc1/C=N/Nc1cccc2cccnc12,-5.4,-17.8,-180.3,-12.1,-156.9,3.5
COC(CNC(=O)c1ccc(-n2c(=S)[nH]c3ccccc3c2=O)cc1)OC,5.0,5.4,20.6,-6.2,-3.4,/
COc1cccc2cc3c(nc12)C[C@@H]1CCCC(=O)N2CCC[C@@]12C3,/,-16.1,/,/,/,/
COc1cc(-c2noc(C)c2C#Cc2ccsc2)cc(OC)c1OC,0.7,-34.0,-34.0,/,62.6*,56.8*
Cc1ccc(-n2ncc3c(N4CCN(c5ccccc5)CC4)ncnc32)c(C)c1,-3.2,18.3,-39.3,20.5,59.5*,38.6
COc1ccc(Cl)cc1NC(=O)CCc1nnc2ccc(N3CCC4(CC3)OCCO4)nn12,5.3,-4.7,-4.9,-8.6,-2.2,/
CC(C)(C)N1C(=O)Cc2c1nc(N)c1c(N)nc(N3CCCCC3CO)c(C#N)c21 (stereo not given),/,/,-44.7,14.0,55.9*,20.8
COc1ccc(CNCC(=O)Nc2ccccc2-n2cccc2)cc1,-10.5,-1.3,-28.3,12.4,68.4*,13.1
CN1/C(=C\C(=O)CSc2cccc[n+]2[O-])C(C)(C)c2ccccc21,-6.6,0.8,-1.6,27.0,-23.0,/
CN1CCN(c2ccc([N+](=O)[O-])cc2C(=O)c2ccc(Br)cc2)CC1,-4.1,18.2,-30.6,6.8,73.3*,25.9
Cc1c(C(=O)Nc2ccccc2)csc1-c1ccccc1,-4.0,-65.6,5.6,-132.6,-265.7,-195.2
CCOC(=O)C1=NOC(C(C)=O)(C(=O)NC2CCCC2)C1 (stereo not given),/,-10.0,/,/,/,/
COc1cc2c(c(OC)c1OC)-c1ccc(NCc3ccccc3)c(=O)cc1C(NC(C)=O)CC2 (stereo not given),-1.9,-83.4,/,/,/,/
Cc1ccc(-n2c(SCc3c(Cl)cccc3Cl)nnc2-c2ccco2)cc1,/,4.6,/,/,/,/
C(=C\c1ccccc1)/CSc1nnc(-c2ccccc2)n1Cc1ccco1,-5.2,-6.9,-40.8,7.5,59.6*,23.4
CCN1C(=O)CC(c2ccccc2)N(C2CCCC2)c2nc(Nc3ccc(C(=O)NC4CCN(C)CC4)cc3OC)ncc21 (stereo not given),/,/,-15.3,16.1,-5.2,/
COc1ccccc1Nc1c2c(nc3ccccc13)CCC2,-13.6,17.2,-52.2,/,51.7*,24.6
Cc1ccc(NC(=O)NNC(=O)COc2ccc([N+](=O)[O-])cc2)cc1C,-2.0,3.2,14.2,28.2,10.4,/
COc1ccc(OCC(=O)Nc2ccccc2N2CCCCC2)cc1,-4.7,7.2,3.9,4.4,63.5*,47.4
COc1ccc(CC(=O)NCc2ccc(-n3cccc3)cc2)cc1OC,-9.2,-1.7,-48.1,-7.2,55.0*,17.6
